Results reported in ChEMBL document CHEMBL3988442, “University of Dundee, Small-Polar-MMV Screening Library” (2021).
For some assays here: Entries with a potency or affinity are not part of this list.

Legend:
Design in all cases: scale not given: direction of the effect not stated beside the values
[1] = target: Protein translocase subunit SecA (Escherichia coli (strain K12)) (UniProt P10408); test: Assay to Identify E. coli SecA ATPase Inhibitors; assay type: functional; details: 30 µM
[2] = target: T1, Ubiquitin-activating enzyme e1, putative (Leishmania donovani (strain BPK282A1)) (UniProt E9BSI1); test: Leishmania donovani Ubiquitin Activating Enzyme (LdE1); assay type: functional; details: 30 µM
T1 sequence (whole entry): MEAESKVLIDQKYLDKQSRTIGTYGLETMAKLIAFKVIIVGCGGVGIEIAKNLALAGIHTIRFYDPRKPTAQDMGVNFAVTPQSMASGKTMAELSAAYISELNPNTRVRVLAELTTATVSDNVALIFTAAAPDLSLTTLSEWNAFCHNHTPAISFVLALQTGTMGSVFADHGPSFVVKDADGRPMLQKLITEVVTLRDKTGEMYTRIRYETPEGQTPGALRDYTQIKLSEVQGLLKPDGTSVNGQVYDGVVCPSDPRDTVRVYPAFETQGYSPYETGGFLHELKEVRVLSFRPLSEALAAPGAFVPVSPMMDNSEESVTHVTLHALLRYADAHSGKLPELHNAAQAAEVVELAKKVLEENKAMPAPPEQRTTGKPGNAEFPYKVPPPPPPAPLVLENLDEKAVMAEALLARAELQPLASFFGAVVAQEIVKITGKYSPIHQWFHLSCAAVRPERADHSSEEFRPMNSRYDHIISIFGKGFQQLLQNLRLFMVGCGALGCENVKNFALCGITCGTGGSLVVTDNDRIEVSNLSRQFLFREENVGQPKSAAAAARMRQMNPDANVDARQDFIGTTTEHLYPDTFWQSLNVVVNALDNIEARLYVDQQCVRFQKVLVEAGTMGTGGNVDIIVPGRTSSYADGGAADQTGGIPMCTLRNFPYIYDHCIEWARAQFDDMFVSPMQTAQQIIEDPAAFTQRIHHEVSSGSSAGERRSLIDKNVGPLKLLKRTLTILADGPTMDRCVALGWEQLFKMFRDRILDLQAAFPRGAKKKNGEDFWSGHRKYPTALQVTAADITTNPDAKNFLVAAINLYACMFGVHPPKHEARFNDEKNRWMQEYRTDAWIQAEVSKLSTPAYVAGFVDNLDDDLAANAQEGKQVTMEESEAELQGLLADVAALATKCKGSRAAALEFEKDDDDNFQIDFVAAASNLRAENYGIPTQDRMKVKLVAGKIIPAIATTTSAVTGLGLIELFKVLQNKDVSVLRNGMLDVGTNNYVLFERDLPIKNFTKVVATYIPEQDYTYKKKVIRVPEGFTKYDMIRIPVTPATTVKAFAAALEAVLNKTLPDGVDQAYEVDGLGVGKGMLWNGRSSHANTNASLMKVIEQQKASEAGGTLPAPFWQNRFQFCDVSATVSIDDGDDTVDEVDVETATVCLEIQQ

[3] = target: AMP-activated protein kinase, AMPK (Homo sapiens) (UniProt P54646+O43741+P54619+Q9UGJ0+Q9Y478+Q13131+Q9UGI9); test: AMP-dependent Kinase enzyme assay. An in vitro enzyme assay that detects ADP turnover that is directly proportional to AMPK activity. This uses naive AMPK that is activated during the assay with MK-8722; assay type: functional; details: 30 µM
[4] = target: Sialic acid-binding Ig-like lectin 9 (Homo sapiens) (UniProt Q9Y336); test: Hs-Siglec9 ALPHAscreen SOP 20170721; details: 10 µM
Sequence of Sialic acid-binding Ig-like lectin 9 (Homo sapiens) (Q9Y336 whole entry): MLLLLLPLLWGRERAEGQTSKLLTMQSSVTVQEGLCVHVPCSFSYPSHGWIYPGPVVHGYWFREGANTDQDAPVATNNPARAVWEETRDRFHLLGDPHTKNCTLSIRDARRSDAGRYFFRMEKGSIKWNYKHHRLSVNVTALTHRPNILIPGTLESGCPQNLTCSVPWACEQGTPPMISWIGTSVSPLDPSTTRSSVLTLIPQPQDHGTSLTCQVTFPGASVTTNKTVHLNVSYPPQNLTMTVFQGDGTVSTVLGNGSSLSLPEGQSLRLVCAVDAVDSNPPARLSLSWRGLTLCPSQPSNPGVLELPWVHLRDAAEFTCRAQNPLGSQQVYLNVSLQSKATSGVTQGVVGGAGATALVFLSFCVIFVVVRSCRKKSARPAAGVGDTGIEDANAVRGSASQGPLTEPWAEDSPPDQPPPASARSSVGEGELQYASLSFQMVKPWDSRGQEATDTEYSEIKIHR

Trypanosoma cruzi = test: Trypanosoma cruzi phosphomannomutase and mannose-1-phosphate guanylyltransferase assay; assay type: functional; details: 10 µM
[5] = target: T2, Arginase-2, mitochondrial (Homo sapiens) (UniProt P78540); test: in vitro enzyme assay to detect the production of urea directly proportional to the activity of Arginase II; assay type: functional; details: 33.3 µM; note: in the data most compounds retested in dose-response had high values
T2 sequence (whole entry): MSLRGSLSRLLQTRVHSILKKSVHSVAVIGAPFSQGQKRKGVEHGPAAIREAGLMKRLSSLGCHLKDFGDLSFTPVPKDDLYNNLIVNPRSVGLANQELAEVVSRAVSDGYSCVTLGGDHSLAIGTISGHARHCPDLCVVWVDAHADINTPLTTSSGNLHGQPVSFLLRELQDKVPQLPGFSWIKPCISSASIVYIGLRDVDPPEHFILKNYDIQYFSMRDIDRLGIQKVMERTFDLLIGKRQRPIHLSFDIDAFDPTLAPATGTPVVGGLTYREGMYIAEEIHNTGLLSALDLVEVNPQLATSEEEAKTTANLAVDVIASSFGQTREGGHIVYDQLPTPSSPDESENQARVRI

[6] = target: T3, Proteasome subunit beta (Trypanosoma cruzi) (UniProt O96673); test: Trypanosoma cruzi proteasome chymotrypsin-like activity (TcProtChymo) assay.; note: in the data most compounds retested in dose-response had high values; assay type: functional; details: 9.37 µM
T3 sequence (whole entry): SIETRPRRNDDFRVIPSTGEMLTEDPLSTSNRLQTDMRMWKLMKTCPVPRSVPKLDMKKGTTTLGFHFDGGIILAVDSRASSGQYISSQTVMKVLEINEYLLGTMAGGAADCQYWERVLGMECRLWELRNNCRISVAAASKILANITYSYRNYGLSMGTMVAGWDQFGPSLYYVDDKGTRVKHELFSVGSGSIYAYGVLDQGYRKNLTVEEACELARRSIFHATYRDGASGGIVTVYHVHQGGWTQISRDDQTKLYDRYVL

Homo sapiens = organism: Homo sapiens; test: To identify inhibition of the IFN signalling (Jak-Stat) pathway via expression of an eGFP reporter gene under the control of an IFN-stimulated response element (ISRE) containing MxA promoter.; assay type: functional; details: 30 µM
[7] = target: T4, Tyrosyl-tRNA synthetase, putative (Trypanosoma cruzi (strain CL Brener)) (UniProt Q4DSP6); test: Trypanosoma cruzi tyrosyl tRNA synthetase (TcYRS) _High Tyrosine SOP; assay type: functional; details: 30 µM; note: in the data most compounds retested in dose-response had high values
T4 sequence (whole entry): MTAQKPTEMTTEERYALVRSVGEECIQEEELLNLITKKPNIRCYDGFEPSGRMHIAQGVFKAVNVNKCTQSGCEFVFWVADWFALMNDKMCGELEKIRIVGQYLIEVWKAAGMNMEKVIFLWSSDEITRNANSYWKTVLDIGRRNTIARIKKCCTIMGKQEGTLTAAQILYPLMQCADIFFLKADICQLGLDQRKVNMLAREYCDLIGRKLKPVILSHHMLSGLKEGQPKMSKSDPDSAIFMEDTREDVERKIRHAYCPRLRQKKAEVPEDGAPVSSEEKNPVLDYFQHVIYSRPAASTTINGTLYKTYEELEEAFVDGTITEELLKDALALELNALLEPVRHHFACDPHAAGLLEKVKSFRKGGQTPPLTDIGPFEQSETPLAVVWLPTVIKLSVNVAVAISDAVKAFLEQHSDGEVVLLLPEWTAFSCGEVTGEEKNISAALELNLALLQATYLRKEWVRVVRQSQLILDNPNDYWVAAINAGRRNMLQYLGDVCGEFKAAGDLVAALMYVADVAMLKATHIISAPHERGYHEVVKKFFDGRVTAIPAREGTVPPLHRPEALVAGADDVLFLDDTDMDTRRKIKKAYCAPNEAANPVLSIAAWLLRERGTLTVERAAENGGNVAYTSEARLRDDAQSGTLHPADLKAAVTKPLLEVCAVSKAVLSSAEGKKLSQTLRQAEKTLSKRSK

[8] = target: T4, Tyrosyl-tRNA synthetase, putative (Trypanosoma cruzi (strain CL Brener)); test: Trypanosoma cruzi tyrosyl tRNA synthetase (TcYRS) SOP; assay type: functional; details: 30 µM
[9] = target: Chromo domain-containing protein 1 (Saccharomyces cerevisiae (strain ATCC 204508 / S288c) (Baker's yeast)) (UniProt P32657); test: ScCHD-1 Enzyme Inhibition Assay; assay type: functional; details: 30 µM; note: in the data most compounds retested in dose-response had high values
Sequence of Chromo domain-containing protein 1 (Saccharomyces cerevisiae (strain ATCC 204508 / S288c) (Baker's yeast)) (P32657 whole entry, the tested form may be a part): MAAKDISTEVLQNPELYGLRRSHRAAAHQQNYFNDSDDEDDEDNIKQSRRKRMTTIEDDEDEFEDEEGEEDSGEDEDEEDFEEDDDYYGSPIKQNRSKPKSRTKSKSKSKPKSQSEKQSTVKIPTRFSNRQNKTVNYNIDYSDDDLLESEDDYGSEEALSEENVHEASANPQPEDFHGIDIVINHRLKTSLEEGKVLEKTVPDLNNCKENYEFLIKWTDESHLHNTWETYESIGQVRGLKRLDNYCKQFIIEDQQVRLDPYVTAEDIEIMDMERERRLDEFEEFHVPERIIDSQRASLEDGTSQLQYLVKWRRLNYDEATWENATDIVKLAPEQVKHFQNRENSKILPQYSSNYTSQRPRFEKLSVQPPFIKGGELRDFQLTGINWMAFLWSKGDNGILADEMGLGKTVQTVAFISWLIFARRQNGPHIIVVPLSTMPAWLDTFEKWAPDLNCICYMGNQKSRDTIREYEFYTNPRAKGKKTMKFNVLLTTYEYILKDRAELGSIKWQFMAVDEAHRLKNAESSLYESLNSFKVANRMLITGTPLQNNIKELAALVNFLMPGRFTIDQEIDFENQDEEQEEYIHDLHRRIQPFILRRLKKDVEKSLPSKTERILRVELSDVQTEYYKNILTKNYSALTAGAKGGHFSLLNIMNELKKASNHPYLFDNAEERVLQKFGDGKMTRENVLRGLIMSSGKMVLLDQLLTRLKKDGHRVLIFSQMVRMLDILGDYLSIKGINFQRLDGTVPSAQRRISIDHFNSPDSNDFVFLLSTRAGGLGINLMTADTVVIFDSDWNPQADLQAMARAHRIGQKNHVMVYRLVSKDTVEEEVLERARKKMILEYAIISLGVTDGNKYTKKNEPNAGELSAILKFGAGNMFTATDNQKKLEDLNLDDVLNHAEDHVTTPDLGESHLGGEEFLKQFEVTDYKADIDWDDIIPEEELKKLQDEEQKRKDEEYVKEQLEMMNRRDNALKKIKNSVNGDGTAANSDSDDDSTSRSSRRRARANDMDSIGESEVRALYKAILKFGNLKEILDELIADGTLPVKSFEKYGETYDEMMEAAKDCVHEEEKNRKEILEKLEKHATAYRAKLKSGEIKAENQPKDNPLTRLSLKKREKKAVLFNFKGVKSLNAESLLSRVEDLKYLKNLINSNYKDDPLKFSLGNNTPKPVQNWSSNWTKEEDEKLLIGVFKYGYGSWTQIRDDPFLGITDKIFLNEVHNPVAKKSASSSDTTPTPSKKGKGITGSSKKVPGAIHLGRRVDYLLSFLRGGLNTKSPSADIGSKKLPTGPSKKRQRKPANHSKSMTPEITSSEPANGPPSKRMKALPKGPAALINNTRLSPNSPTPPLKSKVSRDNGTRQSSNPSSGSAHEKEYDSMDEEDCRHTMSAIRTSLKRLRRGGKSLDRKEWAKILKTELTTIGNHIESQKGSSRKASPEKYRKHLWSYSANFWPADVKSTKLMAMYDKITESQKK

Sequence of Protein translocase subunit SecA (Escherichia coli (strain K12)) (P10408 whole entry): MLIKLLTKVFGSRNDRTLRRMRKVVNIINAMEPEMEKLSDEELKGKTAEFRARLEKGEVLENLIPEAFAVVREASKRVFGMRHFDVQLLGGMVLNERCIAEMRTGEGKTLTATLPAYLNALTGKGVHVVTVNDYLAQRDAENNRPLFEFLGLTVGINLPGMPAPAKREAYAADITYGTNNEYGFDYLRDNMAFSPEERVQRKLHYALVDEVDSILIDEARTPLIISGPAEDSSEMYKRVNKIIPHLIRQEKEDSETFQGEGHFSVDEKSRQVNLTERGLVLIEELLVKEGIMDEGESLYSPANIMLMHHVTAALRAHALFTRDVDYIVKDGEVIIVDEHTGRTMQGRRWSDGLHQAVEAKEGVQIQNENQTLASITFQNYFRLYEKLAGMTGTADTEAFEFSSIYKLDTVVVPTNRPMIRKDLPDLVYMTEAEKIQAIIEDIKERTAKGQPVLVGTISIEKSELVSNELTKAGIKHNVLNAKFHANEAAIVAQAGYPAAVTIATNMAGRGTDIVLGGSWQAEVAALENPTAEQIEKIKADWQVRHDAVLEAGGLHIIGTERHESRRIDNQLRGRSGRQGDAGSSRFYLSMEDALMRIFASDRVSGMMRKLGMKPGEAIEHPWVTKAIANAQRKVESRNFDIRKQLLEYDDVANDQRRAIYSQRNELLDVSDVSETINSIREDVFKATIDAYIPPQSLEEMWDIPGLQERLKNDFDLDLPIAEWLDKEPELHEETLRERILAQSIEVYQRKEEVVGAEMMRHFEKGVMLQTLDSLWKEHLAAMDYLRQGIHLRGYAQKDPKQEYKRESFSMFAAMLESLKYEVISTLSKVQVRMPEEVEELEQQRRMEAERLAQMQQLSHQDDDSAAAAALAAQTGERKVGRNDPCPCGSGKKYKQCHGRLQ

Structure (SMILES) | Percent Effect [1] | Percent Effect [2] | Percent Effect [3] | Percent Effect [4] | Percent Effect (Trypanosoma cruzi) | Percent Effect [5] | Percent Effect [6] | Percent Effect (Homo sapiens) | Percent Effect [7] | Percent Effect [8] | Percent Effect [9]
CCN1CCC(c2nc3ccc(NC(C)C)cn3n2)CC1 | -3.94% | -2.7% | -138% | -3.17% | 7.62% | -1.25% | 4.48% | -12.5% | 5.94% | 11% | 0.337%
CCN1CC2(CCC1=O)CCN(C(=O)c1ccc(Cl)cc1O)CC2 | 0.161% | 12.5% | -4.82% | 5.1% | 4.37% | 25.6% | 4.56% | 19.3% | 4.21% | 15.4% | -5.87%
CC(=O)N1CCC(c2nccnc2Oc2ccccc2)CC1 | -6.13% | 4.05% | 4.17% | -0.964% | -6.32% | -3.02% | 4.06% | 13.5% | 2.15% | 1.3% | 11.4%
Cc1cn(-c2ccccc2)nc1NS(=O)(=O)c1cccc(C(=O)O)c1 | -4.24% | 0% | 9.15% | -6.49% | -9.01% | 5% | 14.4% | 10.4% | -5.38% | -5% | -7.14%
Cc1cc(=O)n(CC(=O)NCC2CCCO2)c(-c2cccc(Cl)c2)n1 (configuration not stated) | -4.72% | 18.2% | -2.1% | 12.6% | 6.59% | 11% | 9.15% | -10.7% | 5.38% | 16.1% | -4.38%
CC(O)CN1CCN(Cc2nnc(C3CC3)o2)CC1 (configuration not stated) | -2.68% | 22.8% | -5.24% | -11.8% | 6.7% | 4.56% | 15% | -18.4% | 6.4% | 21.5% | -4.52%
O=c1cc(CN2CCCC2)nc2n1CCCN(Cc1ccsc1)C2 | -0.492% | 17.3% | 3.4% | 2.2% | -1.57% | -9.68% | 14.4% | -8.49% | 4.23% | 7.69% | -10.8%
Cc1cnn(CCC(=O)N2CCOC(c3nc(C(C)(C)C)n[nH]3)C2)c1 (configuration not stated) | -3.54% | -6.94% | 7.25% | 3.02% | -3.6% | -0.883% | 5.26% | 20.6% | -1.05% | -10.3% | -1.3%
CCc1csc(C2CCCN(C(=O)c3c[nH]c(C)n3)C2)n1 (configuration not stated) | -1.65% | 7.79% | -3.3% | 1.9% | 6.18% | -1.78% | -3.88% | -6.54% | 2.91% | 12.2% | -6.32%
CCc1ncncc1C(=O)N1CCOC(c2nc(C)n[nH]2)C1 (configuration not stated) | -9.48% | -1.27% | 7.38% | 5.45% | -2.56% | 2.8% | 5.32% | 1.37% | 1.04% | 10.1% | 1.96%
O=S(=O)(NCC1(O)CCOc2ccccc21)c1cccs1 (configuration not stated) | -8.36% | 0% | 3.61% | -4.67% | -3.72% | -0.455% | 5.86% | 8.26% | 1.07% | 5% | 0.9%
O=C(Nc1ccc(CCN2CCC(O)CC2)cc1)C1CCOCC1 | -1.94% | 2.7% | -6.78% | 11.5% | 4.18% | -1.66% | 1.98% | 3.22% | 5.94% | 11% | -3.93%
Cc1nc[nH]c1CN(C)CC1CCCN(CCc2ccc(Cl)cc2)C1 (configuration not stated) | 0.978% | -5.48% | 4.19% | 6.4% | 4.11% | 10.4% | 5.32% | 61.3% | 9.68% | 2.5% | -4.79%
O=C(COc1cccc2c1CCC2=O)NCc1ccccc1F | -2.77% | 13.2% | 2.6% | -2.18% | 4.58% | 11.8% | 9.49% | 11% | 3.19% | 10.4% | -2.42%
O=C(CN1CCCCC1Cn1cccn1)NC1CCN(C2CC2)CC1 (configuration not stated) | -0.952% | 0% | -4.99% | 6.13% | -1.16% | -4.29% | 13.3% | 1.18% | 0.529% | 2.44% | -1.27%
CCN(CC1CCOC1)C(=O)c1ccccc1NS(=O)(=O)CC (configuration not stated) | -5.12% | 7.89% | -0.433% | -1.92% | 1.03% | -1.08% | 6.34% | -2.41% | 7.39% | 18.5% | -4.83%
CNC(=O)C1CCN(C(=O)CCn2cccn2)CC1 | -7.35% | 13.5% | 2.1% | 7.36% | -4.92% | 5.73% | -1.44% | 19.3% | -0.99% | -1.22% | 6.84%
COc1cccc(N2CCN(Cc3ccc(NC(C)=O)cc3)CC2=O)c1 | -2.84% | 18.1% | -5.61% | 20.1% | 6.51% | 10.2% | 11.6% | 4.1% | 4.21% | 15.4% | -2.22%
CC(C)NC(=O)N1CCN(S(=O)(=O)C2CC2)CC2(CC(=O)N(C)C2)C1 (configuration not stated) | -4.24% | 10.4% | 5.32% | -0.477% | 5.23% | -5.81% | -2.79% | 12.6% | 1.06% | 6.41% | -4.42%
CC(c1ccccc1)n1c(SCC(=O)O)nnc1-c1ccccc1Cl (configuration not stated) | -3.8% | 15.3% | -8.09% | 28.7% | 4.57% | -3.53% | 9.65% | 13.3% | 4.21% | 12.8% | -5.19%
CCCN(CC(=O)NC)C(=O)c1ccc(-c2ccsc2)nc1C | -1.19% | 6.94% | -2.8% | 10.6% | 4.76% | 36.2% | 17.9% | 12.1% | 7.37% | 17.9% | 91%
NC(=O)COc1cccc(C(=O)N2CCCC(n3cccn3)C2)c1 (configuration not stated) | -3.05% | 13.5% | -1.18% | 4.63% | 8.45% | 1.29% | 16% | 4.13% | 4.95% | 28.1% | -6.2%
